For some of these results: Results with a measured potency or affinity are listed apart.
Legend:
Set-up in all cases: scale not given: direction of the effect not stated beside the values
[1] = biological target: Protein translocase subunit SecA (Escherichia coli (strain K12)) (UniProt P10408); assay: Assay to Identify E. coli SecA ATPase Inhibitors; format: functional; details: 30 µM
[2] = biological target: T1, Ubiquitin-activating enzyme e1, putative (Leishmania donovani (strain BPK282A1)) (UniProt E9BSI1); assay: Leishmania donovani Ubiquitin Activating Enzyme (LdE1); format: functional; details: 30 µM
T1 sequence (whole entry): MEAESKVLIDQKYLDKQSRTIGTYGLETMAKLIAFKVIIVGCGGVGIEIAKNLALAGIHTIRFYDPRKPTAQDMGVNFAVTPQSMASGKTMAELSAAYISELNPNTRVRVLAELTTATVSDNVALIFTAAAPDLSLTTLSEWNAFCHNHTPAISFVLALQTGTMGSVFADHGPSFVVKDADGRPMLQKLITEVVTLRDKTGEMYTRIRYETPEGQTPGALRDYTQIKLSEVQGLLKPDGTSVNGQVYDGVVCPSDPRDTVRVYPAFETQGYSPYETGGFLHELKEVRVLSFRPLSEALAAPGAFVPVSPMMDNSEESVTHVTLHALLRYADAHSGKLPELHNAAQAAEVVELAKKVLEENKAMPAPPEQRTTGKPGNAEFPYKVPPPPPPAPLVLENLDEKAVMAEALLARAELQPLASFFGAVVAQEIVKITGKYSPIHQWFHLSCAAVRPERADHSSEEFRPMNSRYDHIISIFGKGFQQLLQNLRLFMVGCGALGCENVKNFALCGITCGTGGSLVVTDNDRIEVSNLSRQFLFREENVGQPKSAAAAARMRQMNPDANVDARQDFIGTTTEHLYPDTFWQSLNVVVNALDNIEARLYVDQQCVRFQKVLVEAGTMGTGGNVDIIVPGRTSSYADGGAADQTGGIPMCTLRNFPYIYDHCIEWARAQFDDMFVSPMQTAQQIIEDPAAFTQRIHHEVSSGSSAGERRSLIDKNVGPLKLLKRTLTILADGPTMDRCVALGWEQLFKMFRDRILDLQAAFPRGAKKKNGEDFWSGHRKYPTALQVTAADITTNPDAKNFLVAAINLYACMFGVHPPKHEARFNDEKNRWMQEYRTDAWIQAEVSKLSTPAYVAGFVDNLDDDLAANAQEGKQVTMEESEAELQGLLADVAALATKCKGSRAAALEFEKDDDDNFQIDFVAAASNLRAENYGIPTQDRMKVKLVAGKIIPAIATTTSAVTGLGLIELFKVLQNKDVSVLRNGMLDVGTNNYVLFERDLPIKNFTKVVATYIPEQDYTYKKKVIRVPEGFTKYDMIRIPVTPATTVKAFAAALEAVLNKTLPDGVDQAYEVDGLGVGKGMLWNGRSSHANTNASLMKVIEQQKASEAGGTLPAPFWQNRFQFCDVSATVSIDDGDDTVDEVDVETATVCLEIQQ

[3] = biological target: AMP-activated protein kinase, AMPK (Homo sapiens) (UniProt P54646+O43741+P54619+Q9UGJ0+Q9Y478+Q13131+Q9UGI9); assay: AMP-dependent Kinase enzyme assay. An in vitro enzyme assay that detects ADP turnover that is directly proportional to AMPK activity. This uses naive AMPK that is activated during the assay with MK-8722; format: functional; details: 30 µM
[4] = biological target: Sialic acid-binding Ig-like lectin 9 (Homo sapiens) (UniProt Q9Y336); assay: Hs-Siglec9 ALPHAscreen SOP 20170721; details: 10 µM
Trypanosoma cruzi = assay: Trypanosoma cruzi phosphomannomutase and mannose-1-phosphate guanylyltransferase assay; format: functional; details: 10 µM
[5] = biological target: T2, Arginase-2, mitochondrial (Homo sapiens) (UniProt P78540); assay: in vitro enzyme assay to detect the production of urea directly proportional to the activity of Arginase II; format: functional; details: 33.3 µM; further: in the data most compounds retested in dose-response had high values
T2 sequence (whole entry): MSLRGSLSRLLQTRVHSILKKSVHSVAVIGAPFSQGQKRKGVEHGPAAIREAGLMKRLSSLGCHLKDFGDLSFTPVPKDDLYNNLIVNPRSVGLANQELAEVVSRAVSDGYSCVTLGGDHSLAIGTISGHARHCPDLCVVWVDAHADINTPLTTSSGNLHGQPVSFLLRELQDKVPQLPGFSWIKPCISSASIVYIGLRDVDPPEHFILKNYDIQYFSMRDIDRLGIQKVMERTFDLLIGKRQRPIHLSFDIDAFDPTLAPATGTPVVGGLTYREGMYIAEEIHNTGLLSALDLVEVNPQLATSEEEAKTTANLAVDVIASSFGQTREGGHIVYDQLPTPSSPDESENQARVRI

[6] = biological target: T3, Proteasome subunit beta (Trypanosoma cruzi) (UniProt O96673); assay: Trypanosoma cruzi proteasome chymotrypsin-like activity (TcProtChymo) assay.; further: in the data most compounds retested in dose-response had high values; format: functional; details: 9.37 µM
T3 sequence (whole entry): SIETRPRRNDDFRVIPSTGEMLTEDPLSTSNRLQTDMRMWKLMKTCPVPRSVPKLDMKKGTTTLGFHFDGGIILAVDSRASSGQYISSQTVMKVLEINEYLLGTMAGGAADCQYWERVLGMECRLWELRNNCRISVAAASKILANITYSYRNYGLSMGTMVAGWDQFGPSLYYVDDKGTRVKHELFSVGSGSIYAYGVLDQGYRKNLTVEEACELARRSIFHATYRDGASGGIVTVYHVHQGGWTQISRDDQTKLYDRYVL

Homo sapiens = species on record: Homo sapiens; assay: To identify inhibition of the IFN signalling (Jak-Stat) pathway via expression of an eGFP reporter gene under the control of an IFN-stimulated response element (ISRE) containing MxA promoter.; format: functional; details: 30 µM
[7] = biological target: T4, Tyrosyl-tRNA synthetase, putative (Trypanosoma cruzi (strain CL Brener)) (UniProt Q4DSP6); assay: Trypanosoma cruzi tyrosyl tRNA synthetase (TcYRS) _High Tyrosine SOP; format: functional; details: 30 µM; further: in the data most compounds retested in dose-response had high values
T4 sequence (whole entry): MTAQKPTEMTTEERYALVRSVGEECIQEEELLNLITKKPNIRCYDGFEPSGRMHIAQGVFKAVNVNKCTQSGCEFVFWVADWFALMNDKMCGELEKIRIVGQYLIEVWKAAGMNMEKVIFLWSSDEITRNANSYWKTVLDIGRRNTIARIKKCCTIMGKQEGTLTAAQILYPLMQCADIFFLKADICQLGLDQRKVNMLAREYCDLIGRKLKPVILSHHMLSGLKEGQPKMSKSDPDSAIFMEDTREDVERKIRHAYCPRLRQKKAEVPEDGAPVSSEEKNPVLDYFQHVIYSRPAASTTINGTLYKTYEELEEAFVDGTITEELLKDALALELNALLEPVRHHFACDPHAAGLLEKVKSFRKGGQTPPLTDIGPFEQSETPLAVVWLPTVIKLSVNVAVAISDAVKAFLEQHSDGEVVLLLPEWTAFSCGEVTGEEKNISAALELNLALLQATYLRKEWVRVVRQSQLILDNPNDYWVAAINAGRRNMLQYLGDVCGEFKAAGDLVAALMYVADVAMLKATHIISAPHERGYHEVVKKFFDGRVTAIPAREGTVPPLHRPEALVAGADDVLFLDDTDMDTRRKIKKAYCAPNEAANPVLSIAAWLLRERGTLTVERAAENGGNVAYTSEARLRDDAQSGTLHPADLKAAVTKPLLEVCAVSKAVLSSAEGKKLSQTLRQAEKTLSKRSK

[8] = biological target: T4, Tyrosyl-tRNA synthetase, putative (Trypanosoma cruzi (strain CL Brener)); assay: Trypanosoma cruzi tyrosyl tRNA synthetase (TcYRS) SOP; format: functional; details: 30 µM
[9] = biological target: Chromo domain-containing protein 1 (Saccharomyces cerevisiae (strain ATCC 204508 / S288c) (Baker's yeast)) (UniProt P32657); assay: ScCHD-1 Enzyme Inhibition Assay; format: functional; details: 30 µM; further: in the data most compounds retested in dose-response had high values
Sequence of Chromo domain-containing protein 1 (Saccharomyces cerevisiae (strain ATCC 204508 / S288c) (Baker's yeast)) (P32657 whole entry, the tested form may be a part): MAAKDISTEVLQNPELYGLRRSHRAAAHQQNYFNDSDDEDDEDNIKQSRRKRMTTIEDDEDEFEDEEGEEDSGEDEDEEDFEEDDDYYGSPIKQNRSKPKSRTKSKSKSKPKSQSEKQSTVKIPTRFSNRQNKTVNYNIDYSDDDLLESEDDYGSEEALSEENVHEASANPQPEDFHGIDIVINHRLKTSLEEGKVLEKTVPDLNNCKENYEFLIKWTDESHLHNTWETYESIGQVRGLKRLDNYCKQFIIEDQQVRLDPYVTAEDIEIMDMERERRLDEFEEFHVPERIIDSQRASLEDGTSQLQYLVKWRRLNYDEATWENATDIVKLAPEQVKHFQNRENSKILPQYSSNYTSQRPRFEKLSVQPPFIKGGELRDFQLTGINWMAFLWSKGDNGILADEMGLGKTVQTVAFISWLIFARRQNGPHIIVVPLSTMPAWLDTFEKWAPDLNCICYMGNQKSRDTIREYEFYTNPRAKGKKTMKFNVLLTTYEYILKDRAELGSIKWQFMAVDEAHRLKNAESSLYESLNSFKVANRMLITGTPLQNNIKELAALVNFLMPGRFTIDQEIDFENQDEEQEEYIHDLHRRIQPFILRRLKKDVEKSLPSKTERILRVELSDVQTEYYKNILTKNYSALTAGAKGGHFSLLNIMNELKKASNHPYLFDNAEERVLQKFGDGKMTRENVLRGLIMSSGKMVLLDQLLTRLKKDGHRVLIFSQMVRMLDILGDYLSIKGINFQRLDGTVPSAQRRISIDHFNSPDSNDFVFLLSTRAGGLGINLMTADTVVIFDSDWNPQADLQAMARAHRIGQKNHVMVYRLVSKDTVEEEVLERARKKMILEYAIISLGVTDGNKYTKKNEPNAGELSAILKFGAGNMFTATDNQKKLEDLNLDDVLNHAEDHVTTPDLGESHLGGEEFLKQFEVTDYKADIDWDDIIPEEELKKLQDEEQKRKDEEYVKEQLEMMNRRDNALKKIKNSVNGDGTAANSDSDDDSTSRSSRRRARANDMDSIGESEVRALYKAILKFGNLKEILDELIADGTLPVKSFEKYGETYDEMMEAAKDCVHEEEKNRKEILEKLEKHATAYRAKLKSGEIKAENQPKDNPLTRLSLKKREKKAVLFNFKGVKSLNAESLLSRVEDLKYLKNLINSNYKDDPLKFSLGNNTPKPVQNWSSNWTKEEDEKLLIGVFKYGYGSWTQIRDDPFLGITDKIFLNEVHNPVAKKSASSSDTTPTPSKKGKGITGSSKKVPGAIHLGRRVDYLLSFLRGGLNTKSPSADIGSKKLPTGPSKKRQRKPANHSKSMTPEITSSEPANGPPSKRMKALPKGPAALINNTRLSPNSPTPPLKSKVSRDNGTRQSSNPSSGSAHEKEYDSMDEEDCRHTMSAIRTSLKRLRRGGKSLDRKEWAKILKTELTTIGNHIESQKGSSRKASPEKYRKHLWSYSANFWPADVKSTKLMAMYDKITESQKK

Sequence of Sialic acid-binding Ig-like lectin 9 (Homo sapiens) (Q9Y336 whole entry): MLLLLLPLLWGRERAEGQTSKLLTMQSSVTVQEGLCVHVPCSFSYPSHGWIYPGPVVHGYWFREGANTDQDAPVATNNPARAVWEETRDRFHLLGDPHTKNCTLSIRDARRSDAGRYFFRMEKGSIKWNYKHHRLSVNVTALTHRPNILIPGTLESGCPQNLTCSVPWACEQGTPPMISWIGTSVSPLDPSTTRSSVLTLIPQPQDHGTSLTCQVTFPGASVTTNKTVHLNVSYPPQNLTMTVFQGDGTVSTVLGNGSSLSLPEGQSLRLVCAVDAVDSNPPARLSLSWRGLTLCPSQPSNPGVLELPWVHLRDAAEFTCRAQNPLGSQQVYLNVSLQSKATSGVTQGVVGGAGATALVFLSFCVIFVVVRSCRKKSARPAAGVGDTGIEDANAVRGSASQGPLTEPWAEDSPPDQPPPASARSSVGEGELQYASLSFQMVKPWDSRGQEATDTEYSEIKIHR
Sequence of Protein translocase subunit SecA (Escherichia coli (strain K12)) (P10408 whole entry): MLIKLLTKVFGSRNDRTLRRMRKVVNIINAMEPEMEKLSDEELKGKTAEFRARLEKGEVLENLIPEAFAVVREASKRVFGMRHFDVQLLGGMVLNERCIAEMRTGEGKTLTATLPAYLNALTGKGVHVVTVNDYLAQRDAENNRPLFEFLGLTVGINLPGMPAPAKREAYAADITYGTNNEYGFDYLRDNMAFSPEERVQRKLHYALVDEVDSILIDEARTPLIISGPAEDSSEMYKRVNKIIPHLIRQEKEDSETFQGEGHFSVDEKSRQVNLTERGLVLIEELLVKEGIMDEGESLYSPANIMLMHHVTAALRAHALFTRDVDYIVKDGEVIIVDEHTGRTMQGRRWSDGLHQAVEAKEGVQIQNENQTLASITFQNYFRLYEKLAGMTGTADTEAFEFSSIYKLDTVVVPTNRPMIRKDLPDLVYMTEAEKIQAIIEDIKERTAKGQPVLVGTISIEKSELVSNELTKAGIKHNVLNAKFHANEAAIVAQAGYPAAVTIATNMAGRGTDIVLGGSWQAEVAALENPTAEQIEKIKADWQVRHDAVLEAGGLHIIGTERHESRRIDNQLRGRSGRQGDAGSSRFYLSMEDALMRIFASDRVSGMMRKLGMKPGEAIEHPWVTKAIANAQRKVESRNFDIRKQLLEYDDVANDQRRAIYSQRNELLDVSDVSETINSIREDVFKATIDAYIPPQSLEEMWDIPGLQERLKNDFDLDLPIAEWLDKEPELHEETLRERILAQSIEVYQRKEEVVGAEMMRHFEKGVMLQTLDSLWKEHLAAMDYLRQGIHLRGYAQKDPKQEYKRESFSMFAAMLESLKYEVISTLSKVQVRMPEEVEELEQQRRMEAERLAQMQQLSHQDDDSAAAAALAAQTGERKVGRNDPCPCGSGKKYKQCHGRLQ

| SMILES | Percent Effect [1] [%] | Percent Effect [2] [%] | Percent Effect [3] [%] | Percent Effect [4] [%] | Percent Effect (Trypanosoma cruzi) [%] | Percent Effect [5] [%] | Percent Effect [6] [%] | Percent Effect (Homo sapiens) [%] | Percent Effect [7] [%] | Percent Effect [8] [%] | Percent Effect [9] [%] |
| --- | --- | --- | --- | --- | --- | --- | --- | --- | --- | --- | --- |
| CC(=O)N1CCN([C@@H]2CC[C@@H](NC(=O)c3cncc(C)c3)[C@H]2O)CC1 | -3.3 | -4.05 | 8.93 | -4.38 | -3.75 | -2.09 | -3.28 | 18.6 | -2.15 | -11.7 | 15.5 |
| CCN1CCN(C2CCN(Cc3nc4ccccc4o3)CC2)C1=O | -1.89 | 10.4 | 0.349 | -1.67 | 1.67 | -2.74 | 14.2 | -19 | 7.62 | 21.2 | -20.3 |
| c1csc(-c2noc(CCCN3CCCC3Cn3cccn3)n2)c1 (stereo not given) | -4.94 | -13.5 | -5.55 | 4.78 | 0.849 | -6.41 | -1.98 | 0.955 | 4.43 | 1.24 | -1.71 |
| Cn1nnc2c1CCN(CC1CC1)C2COCc1ccccc1 (stereo not given) | -1.15 | 16 | -5.25 | -5.75 | 2.36 | 5.36 | 3.44 | -2.55 | 9.57 | 14.1 | -4.41 |
| CCOc1ccccc1C(CC(=O)Nc1nc(C)cs1)NC(C)=O (stereo not given) | -1.09 | 5.26 | -0.999 | 0.981 | -2.63 | 4.21 | 6.85 | 10.1 | 3.43 | 9.76 | -5.47 |
| Cc1n[nH]c(C2CN(C(=O)CCc3ccsc3)CCO2)n1 (stereo not given) | -6.4 | -2.74 | 2.76 | 0.78 | 0.783 | -7.27 | -2.13 | -11.9 | 0 | 2.5 | 0.695 |
| CCn1ccnc1-c1nc2cc(S(=O)(=O)N3CCCC3)ccc2n1C | -6.04 | 0 | 3.54 | 25.2 | 4.31 | 6.36 | 4.97 | 2.47 | 3.23 | 10 | 100 |
| COc1ncccc1C(=O)Nc1nc2c(s1)CN(S(=O)(=O)C1CC1)CC2 | -8.71 | 0 | 25.5 | -2.45 | -4.9 | 1.82 | 29.8 | 21.4 | 3.23 | 5 | 102 |
| CC(C)NC(=O)Cn1cc(-c2ccccc2)cn1 | -1.92 | 6.33 | 6.33 | -0.321 | 2.15 | 3.23 | 13.7 | -2.22 | 4.17 | 10.1 | 1.99 |
| CCN(CC)c1ccc(-c2nc(-c3cccc(OC)c3OC)no2)cn1 | -3.58 | 8 | -0.0158 | 12.2 | 6.52 | 17.2 | 0.349 | 10.7 | 1.64 | -8.64 | -2.98 |
| CC(NCc1ccc(F)cc1)c1ccc(OCC(=O)NC2CC2)cc1 (stereo not given) | -1.43 | 6.33 | 9.48 | -4.28 | -6.26 | -7.1 | 18 | 17 | 1.04 | 2.53 | -17.3 |
| CSc1cccc(CN(C)C(=O)C2CC(=O)N(CCN(C)C)C2)c1 (stereo not given) | 0.893 | 10.7 | -12.1 | 4.56 | 4.38 | 18.2 | 18.1 | 29.9 | 8.2 | 16.1 | -0.611 |
| COCCCn1c(CN2CCCC(O)C2)cnc1S(=O)(=O)C1CCCC1 (stereo not given) | -5.06 | 10.4 | -2.5 | 10.5 | 4.62 | -85.5 | 3.99 | -9.18 | 3.23 | 11.1 | -11 |
| COc1cccc(S(=O)(=O)CCN2CCC3(CC2)OCCO3)c1 | -7.81 | 2.67 | -4.97 | 6.11 | 3.99 | 5.21 | 6.45 | 6.75 | 3.83 | 6.17 | -5.65 |
| Cn1ccc(CN2CCC(CCc3ccc(O)cc3)CC2)cc1=O | -1.04 | 6.33 | 43.4 | 0.347 | 3.38 | -1.07 | 1.89 | 10.3 | 0 | -17.7 | -10.1 |
| CC(C)(O)C1CCN(C(=O)Nc2nc(-c3ccccc3)ns2)CC1 | -2.39 | 2.7 | -2.64 | 7.48 | 2.25 | 18.6 | 18.8 | 55.5 | 1.07 | 3.7 | -3.52 |
| CNC(=O)CS(=O)(=O)Cc1cc(Cl)c2c(c1)OCCCO2 | -1.64 | 12.7 | -5.11 | -6.27 | 3.87 | -2.66 | 7.62 | -4.79 | 10.3 | 24.1 | -6.28 |
| CCn1nnc2c1C(COC)CN(C(=O)COc1ccccc1)C2 (stereo not given) | -3.61 | 0 | -1.01 | -0.576 | -2.73 | 0 | 10.4 | -3.63 | 5.94 | 3.66 | 9.82 |
| N#CCCN(C(=O)CN1CCCC1c1ccsc1)c1ccccc1F (stereo not given) | -3.56 | -18.9 | -2.34 | -0.732 | -2.51 | -8.69 | -0.718 | 16.7 | 3.96 | 1.22 | 21.4 |
| Cc1cc(CN2CCC(CNC(=O)c3ccc(O)c(Cl)c3)C2)[nH]n1 (stereo not given) | -4.67 | 2.7 | -0.362 | 22.1 | -8.7 | 2.23 | 5.24 | 4.66 | 2.15 | 11.1 | -0.611 |

Reference: ChEMBL document CHEMBL3988442, “University of Dundee, Small-Polar-MMV Screening Library” (2021)
